{
  "source": "PubChem BioAssay (EPA / NIEHS)",
  "note": "Results filed as inconclusive are left out. Active and inactive are the calls of the source. The calls were made as follows: active = hit-call score of the fitted dose curve at least 0.9, where 1 is the maximum; inconclusive = response in the unintended direction; inactive = score below 0.9.",
  "data": [
    {"target": "Cellular tumor antigen p53 (Homo sapiens) (UniProt P04637)", "sequence (P04637 whole entry, looked up)": "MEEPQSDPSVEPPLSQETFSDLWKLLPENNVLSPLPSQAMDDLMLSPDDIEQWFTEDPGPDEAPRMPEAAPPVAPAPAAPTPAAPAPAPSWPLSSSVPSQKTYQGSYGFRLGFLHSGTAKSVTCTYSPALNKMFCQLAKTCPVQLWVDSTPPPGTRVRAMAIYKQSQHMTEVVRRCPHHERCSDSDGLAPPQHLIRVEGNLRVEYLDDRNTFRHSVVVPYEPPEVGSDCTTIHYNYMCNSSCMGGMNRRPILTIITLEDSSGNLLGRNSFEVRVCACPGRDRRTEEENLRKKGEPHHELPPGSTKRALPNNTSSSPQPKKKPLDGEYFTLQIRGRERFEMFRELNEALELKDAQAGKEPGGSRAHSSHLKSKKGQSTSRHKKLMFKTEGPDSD", "experiment": "TOX21_p53_BLA_p4_ratio: Tox21 HCT-116 p53 Agonism Beta-lactamase Assay, Ratio, Phase 4 (AID 2283601)", "how_it_was_run": "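HCT-116 p53 beta-lactamase reporter cells (4000/well) preincubated 5 h, then compound (217-fold dilution of DMSO stock) for 16 h at 37C. CCF4-AM substrate added 2 h at room temperature; 460/530 nm emission ratio fitted upward versus DMSO.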", "values": [
      {"smiles": "C[N+]1(C)[C@@H]2CC(OC(=O)[C@H](CO)c3ccccc3)C[C@H]1[C@@H]1O[C@@H]12", "note": "(stereo not given in full)", "outcome": "inactive"},
      {"smiles": "O=C1c2ccccc2C(=O)c2c1ccc(O)c2O", "outcome": "inactive"},
      {"smiles": "CC1(C)OC(=O)NC1=O", "outcome": "inactive"},
      {"smiles": "CCOCCC(=O)OCC", "outcome": "inactive"},
      {"smiles": "N[C@H](C(=O)O)[C@@H](O)c1ccc(O)c(O)c1", "outcome": "inactive"},
      {"smiles": "FC(F)(F)c1cccc(Cl)c1", "outcome": "inactive"},
      {"smiles": "CNC(=O)c1ccccc1", "outcome": "inactive"},
      {"smiles": "Nc1nc2c(ncn2COC(CO)CO)c(=O)[nH]1", "outcome": "inactive"},
      {"smiles": "O=C1NC(=O)c2cc([N+](=O)[O-])ccc21", "outcome": "inactive"},
      {"smiles": "CC(Cc1cccc(C(F)(F)F)c1)NCCOC(=O)c1ccccc1", "note": "(stereo not given)", "outcome": "inactive"}
    ]}
  ]
}
